Our source for the growth values is PubChem BioAssay (NCI).

Some test systems named below: 786-0 renal; DU-145 prostate; K-562 leukemia; MALME-3M melanoma; RXF 393 renal; UACC-257 melanoma; SK-MEL-28 melanoma; SK-MEL-2 melanoma; EKVX NSCLC; SN12C renal; UO-31 renal; TK-10 renal; ACHN renal; CAKI-1 renal; A498 renal; CCRF-CEM leukemia; MOLT-4 leukemia; SR leukemia; RPMI-8226 leukemia; OVCAR-8 ovarian.
Common to all, as to assay: NCI-60 one-dose screen, 48 h (100 = growth as untreated, 0 = no growth, -100 = all killed)
What all share (details): 10 µM

Compounds without any hit were thinned out: in the full panel of roughly 83,000, 20% have a hit.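 The test compound was applied at a single concentration to cells in 96-well plates for 48 hours, and percent growth was recorded.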 Unmarked numbers belong to inactive results. Active and inactive are the calls of the source. The calls were made as follows: active = growth percent below 10; inactive = the rest.

Take `COc1ccc2[nH]cc(-c3nc(N)nnc3-c3cn(C)c4ncc(Br)cc34)c2c1`: the growth in the assay on 786-0 renal is 12.8%; in the assay with DU-145 prostate, 11.1%; with K-562 leukemia, 3% (active); with MALME-3M melanoma, 28.7%; with RXF 393 renal, -14% (active); in the assay with UACC-257 melanoma it was 39%. Moreover, the growth in the assay with SK-MEL-28 melanoma was 37.5%; in the assay with SK-MEL-2 melanoma, 36.2%; with EKVX NSCLC, 35.1%; with SN12C renal, 17.8%; in the assay with UO-31 renal it was 3.12% (active); with TK-10 renal it was 11%. In addition, the growth in the assay with ACHN renal is 10.2%; with CAKI-1 renal, -0.341% (active); in the assay on A498 renal it was -21.6% (active); in the assay on CCRF-CEM leukemia, 1.4% (active); in the assay on MOLT-4 leukemia, 2.27% (active); in the assay on SR leukemia it was 3% (active). In addition, the growth in the assay on RPMI-8226 leukemia is -16% (active); in the assay with OVCAR-8 ovarian, 1.18% (active).
For `COc1ccc(Cn2cc(C#N)c(N)c2C(C)=O)c(OC)c1`, the growth in the assay on 786-0 renal is 102%; with DU-145 prostate it was 107%; in the assay with K-562 leukemia, 103%; in the assay with MALME-3M melanoma it was 108%; in the assay on RXF 393 renal, 107%; with UACC-257 melanoma, 109%. The growth in the assay with SK-MEL-28 melanoma is 109%; in the assay on SK-MEL-2 melanoma, 126%; in the assay with EKVX NSCLC, 98.6%; in the assay with SN12C renal it was 96.4%; with UO-31 renal it was 96.4%; with TK-10 renal it was 113%. Further, the growth with ACHN renal is 101%; in the assay on CAKI-1 renal, 102%; with A498 renal, 97.8%; in the assay with CCRF-CEM leukemia it was 105%; in the assay on MOLT-4 leukemia, 105%; in the assay on SR leukemia, 106%. The growth with RPMI-8226 leukemia is 105%; with OVCAR-8 ovarian, 104%.
Regarding `COc1ccc(NCc2cn(-c3ccc(C(=O)O)cc3)nc2-c2ccc(F)cc2)cc1C(F)(F)F`, the growth in the assay with 786-0 renal was 78.2%; with DU-145 prostate, 69.3%; with K-562 leukemia it was 41.3%; with MALME-3M melanoma it was 27.3%; in the assay on RXF 393 renal it was 75.4%; in the assay with UACC-257 melanoma it was 64.9%. The growth with SK-MEL-28 melanoma was 33.3%; in the assay with SK-MEL-2 melanoma, -30.9% (active); in the assay with EKVX NSCLC it was 45.5%; with SN12C renal it was 32.2%; in the assay on UO-31 renal, 35.9%; with TK-10 renal, 95.7%. For the same compound, the growth in the assay with ACHN renal was 43.1%; in the assay on CAKI-1 renal it was 65.2%; in the assay with A498 renal, 112%; in the assay on CCRF-CEM leukemia, 41.6%; with MOLT-4 leukemia it was 40.7%; in the assay with SR leukemia, 50.7%. Also, the growth is 37.6% in the assay with RPMI-8226 leukemia and 37.5% in the assay on OVCAR-8 ovarian.
In the case of `O=C(CN1CCN(c2ncnc3c2cnn3-c2ccccc2)CC1)Nc1ccc(Br)cc1`, the growth in the assay with 786-0 renal was -61.7% (active); with DU-145 prostate, 67.9%; with K-562 leukemia, 42.8%; with MALME-3M melanoma it was -54.4% (active); in the assay with RXF 393 renal, 76%; with UACC-257 melanoma it was 58.7%. The growth in the assay with SK-MEL-28 melanoma is 72%; in the assay on SK-MEL-2 melanoma it was 29.9%; in the assay on EKVX NSCLC, 46.9%; in the assay with SN12C renal, 39.1%; in the assay on UO-31 renal, -77% (active); in the assay on TK-10 renal, 121%. For the same compound, the growth is -88.1% (active) in the assay with ACHN renal; -57% (active) with CAKI-1 renal; 90.9% in the assay on A498 renal; 61.6% in the assay with CCRF-CEM leukemia; 15% in the assay with MOLT-4 leukemia; 40.3% in the assay with SR leukemia. Moreover, the growth in the assay with RPMI-8226 leukemia was 42.6%; with OVCAR-8 ovarian, 64.7%.
Take `COc1ccc(Cc2nn(CC(=O)N/N=C/c3ccc(Br)cc3)c(=O)c3c(C)noc23)cc1`: the growth with 786-0 renal is -53.2% (active); with DU-145 prostate it was 55.4%; with K-562 leukemia, 51.8%; in the assay with MALME-3M melanoma, -8.55% (active); with RXF 393 renal it was -33.7% (active); in the assay with UACC-257 melanoma, 72.2%. For the same compound, the growth in the assay with SK-MEL-28 melanoma was 70.2%; with SK-MEL-2 melanoma, 7.39% (active); in the assay on EKVX NSCLC, 55.1%; in the assay with SN12C renal, 12.4%; in the assay on UO-31 renal it was -15.7% (active); with TK-10 renal, -0.687% (active). The growth in the assay with ACHN renal is 5.6% (active); in the assay on CAKI-1 renal, 21.4%; with A498 renal, 21.3%; with CCRF-CEM leukemia, 40.5%; in the assay on MOLT-4 leukemia it was 63.2%; in the assay on SR leukemia it was 38.5%. Moreover, the growth in the assay on RPMI-8226 leukemia is 55.4%; in the assay with OVCAR-8 ovarian it was 33.9%.
With `Fc1ccc(-c2csc(Nc3cccc(Nc4nc(-c5ccc(F)cc5)cs4)c3)n2)cc1`, the growth in the assay on 786-0 renal was 68.8%; with DU-145 prostate, 67.7%; in the assay on K-562 leukemia it was 36%; with MALME-3M melanoma it was 83%; with RXF 393 renal it was 75.5%; with UACC-257 melanoma, 74.6%. Further, the growth with SK-MEL-28 melanoma is 76.4%; with SK-MEL-2 melanoma, 34.7%; with EKVX NSCLC, 39.8%; with SN12C renal, 47.2%; in the assay with UO-31 renal it was 31.3%; in the assay on TK-10 renal, 94.5%. Besides, the growth in the assay with ACHN renal is 51.8%; in the assay with CAKI-1 renal, 46.4%; in the assay with A498 renal it was 78.3%; in the assay with CCRF-CEM leukemia, 59.1%; in the assay with MOLT-4 leukemia, 46.4%; with SR leukemia, 51.4%. Further, the growth is 49.5% with RPMI-8226 leukemia and 67.9% with OVCAR-8 ovarian.
Regarding `C#C[C@]1(O)CC[C@H]2[C@@H]3CC=C4c5sc(Nc6ccc(N(C)C)cc6)nc5CC[C@]4(C)[C@H]3CC[C@@]21C`, the growth was -54.6% (active) in the assay on 786-0 renal; -8.05% (active) in the assay on DU-145 prostate; 4% (active) in the assay on K-562 leukemia; -44.7% (active) with MALME-3M melanoma; -51.3% (active) in the assay on RXF 393 renal; 45.9% in the assay with UACC-257 melanoma. In addition, the growth was -21.6% (active) with SK-MEL-28 melanoma; -33.1% (active) with SK-MEL-2 melanoma; 24.7% in the assay with EKVX NSCLC; 12.1% in the assay with SN12C renal; -45% (active) in the assay on UO-31 renal; 42.3% with TK-10 renal. The growth in the assay with ACHN renal was -4.47% (active); in the assay on CAKI-1 renal, 2.6% (active); with A498 renal, -42.4% (active); in the assay with CCRF-CEM leukemia it was -1.45% (active); with MOLT-4 leukemia, -6.03% (active); in the assay with SR leukemia, 9.05% (active). In addition, the results for the growth with RPMI-8226 leukemia and with OVCAR-8 ovarian were -42% (active) and 0.0481% (active), respectively.
